Among the data in PubChem BioAssay (NCI) are growth values, retold here.

Among the test systems are HCT-15 colon; HT29 colon; SNB-75 CNS; SNB-19 CNS; U251 CNS; PC-3 prostate; SK-MEL-5 melanoma; UACC-62 melanoma; LOX IMVI melanoma; SK-MEL-28 melanoma; SK-MEL-2 melanoma; EKVX NSCLC; SN12C renal; UO-31 renal; TK-10 renal; ACHN renal; CAKI-1 renal; A498 renal; CCRF-CEM leukemia; MOLT-4 leukemia.
Common to all, as to assay: NCI-60 one-dose screen, 48 h (100 = growth as untreated, 0 = no growth, -100 = all killed)
Holding throughout (details): 10 µM unless noted

Structures are written as SMILES. This is part of a sample that, as a whole, favours compounds with a hit. Of some 83,000 tested, about 20% had one in any assay.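 Method: cells in 96-well plates; compound added at one concentration; 48 h incubation; percent growth measured; values under 10 scored active.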 A number with no mark means an inactive call. The source made the active and inactive calls.

For the molecule `COc1ccc(CCNC(=O)COc2cc3c(Nc4ccc(F)c(Cl)c4)ncnc3cc2OC)cc1OC`, the growth in the assay on HCT-15 colon was 91.2%; in the assay on HT29 colon, 95.5%; in the assay on SNB-75 CNS it was 94.6%; in the assay on SNB-19 CNS, 84.2%; in the assay on U251 CNS it was 103%; with PC-3 prostate, 92.1%. In addition, the growth in the assay on SK-MEL-5 melanoma is 92.5%; in the assay with UACC-62 melanoma, 95.7%; in the assay on LOX IMVI melanoma, 90.1%; in the assay on SK-MEL-28 melanoma, 98.4%; in the assay on SK-MEL-2 melanoma it was 86.9%; in the assay on EKVX NSCLC, 78.2%. Besides, the growth with SN12C renal is 85.2%; with UO-31 renal, 46.8%; in the assay with TK-10 renal, 37.4%; in the assay on ACHN renal, 49%; with CAKI-1 renal, 46.5%; with A498 renal it was 55.6%. The growth with CCRF-CEM leukemia is 100%; in the assay with MOLT-4 leukemia it was 93.4%.

As to `COc1c(O)c(O)cc2c3c(oc12)CC(c1ccc2c(c1)OCO2)CC3=O` (stereo not given), the growth in the assay with HCT-15 colon was 42.1%; in the assay with HT29 colon, 93.4%; in the assay with SNB-75 CNS, 84.5%; with SNB-19 CNS, 77.8%; in the assay with U251 CNS it was 76.2%; with PC-3 prostate, 76.1%. Besides, the growth in the assay on SK-MEL-5 melanoma is 31.4%; with UACC-62 melanoma, 4.1% (active); with LOX IMVI melanoma, 25.3%; with SK-MEL-28 melanoma, 47%; with SK-MEL-2 melanoma, 69.6%; in the assay with EKVX NSCLC, 65.2%. Besides, the growth was 82.2% in the assay on SN12C renal; 44.7% with UO-31 renal; 101% with TK-10 renal; 29.7% with ACHN renal; 72% in the assay with CAKI-1 renal; 97.9% in the assay on A498 renal. Besides, the growth with CCRF-CEM leukemia was 56.7%; in the assay with MOLT-4 leukemia, 43.5%.

With `O=C1/C(=C/c2ccc(-c3cccc(C(F)(F)F)c3)o2)SC(=S)N1CCc1ccc(O)cc1`, the growth was 68.6% with HCT-15 colon; 80.4% in the assay with HT29 colon; 56.7% in the assay on SNB-75 CNS; 104% in the assay with SNB-19 CNS; 87.2% with U251 CNS; 62.6% with PC-3 prostate. Moreover, the growth in the assay with SK-MEL-5 melanoma is 90.1%; with UACC-62 melanoma it was 59%; in the assay with LOX IMVI melanoma it was 68.7%; in the assay with SK-MEL-28 melanoma, 95.8%; in the assay with SK-MEL-2 melanoma it was 56.4%; in the assay on EKVX NSCLC, 89%. The growth in the assay with SN12C renal was 75.1%; with UO-31 renal, 52.9%; with TK-10 renal, 94.1%; in the assay with ACHN renal, 87.4%; in the assay with CAKI-1 renal, 53.8%; with A498 renal, 65.3%. The growth in the assay with CCRF-CEM leukemia was 14%; with MOLT-4 leukemia, 37%.

As for `O=C(NNC(=S)Nc1ccccc1)c1ccncc1`, the growth was 101% with HCT-15 colon; 99.6% in the assay with HT29 colon; 102% with SNB-75 CNS; 110% in the assay with SNB-19 CNS; 105% with U251 CNS; 90.1% in the assay on PC-3 prostate. Moreover, the growth was 109% with SK-MEL-5 melanoma; 109% in the assay with UACC-62 melanoma; 101% with LOX IMVI melanoma; 115% in the assay on SK-MEL-28 melanoma; 94.3% in the assay with SK-MEL-2 melanoma; 117% in the assay on EKVX NSCLC. Also, the growth in the assay with SN12C renal was 109%; in the assay with UO-31 renal, 84%; with TK-10 renal, 102%; in the assay with ACHN renal it was 103%; in the assay on CAKI-1 renal, 133%; in the assay on A498 renal, 124%. Further, the growth in the assay with CCRF-CEM leukemia was 93.7%; in the assay with MOLT-4 leukemia, 104%.

For the molecule `N#Cc1ccccc1-c1ccc(Cn2c(-c3cscn3)nc3c(Cl)cccc32)cc1`, the growth is 77.9% in the assay on HCT-15 colon; 71% with HT29 colon; 78% with SNB-75 CNS; 88.5% in the assay with SNB-19 CNS; 79.1% in the assay on U251 CNS; 54.4% in the assay with PC-3 prostate. Further, the growth in the assay with SK-MEL-5 melanoma is 55.3%; with UACC-62 melanoma it was 75%; in the assay on LOX IMVI melanoma, 65.7%; in the assay with SK-MEL-28 melanoma, 105%; in the assay with SK-MEL-2 melanoma, 75.9%; in the assay with EKVX NSCLC, 76.9%. In addition, the growth in the assay with SN12C renal was 91.2%; in the assay on UO-31 renal, 46%; with TK-10 renal, 81.4%; in the assay on ACHN renal it was 80.8%; with CAKI-1 renal, 70.9%; with A498 renal it was 74.8%. The results for the growth in the assay on CCRF-CEM leukemia and in the assay on MOLT-4 leukemia were 65.8% and 48.2%, respectively.

Turning to `COc1ccc(C(c2cc(OC)c(OC)c(OC)c2)n2ccnc2)cc1O` (stereo not given), the growth with HCT-15 colon was 7.7% (active); in the assay on HT29 colon it was 5.94% (active); in the assay with SNB-75 CNS, 56.7%; in the assay with SNB-19 CNS, 30.5%; with U251 CNS, 15.5%; in the assay on PC-3 prostate, 20.7%. Further, the growth is -12.9% (active) in the assay on SK-MEL-5 melanoma; 36.5% in the assay on UACC-62 melanoma; 25.7% in the assay with LOX IMVI melanoma; 62.9% in the assay on SK-MEL-28 melanoma; 43.5% in the assay with SK-MEL-2 melanoma; 30.2% in the assay with EKVX NSCLC. In addition, the growth in the assay on SN12C renal was 37.6%; in the assay on UO-31 renal, 62%; in the assay with TK-10 renal, 52.9%; with ACHN renal it was 42.4%; in the assay on CAKI-1 renal, 41.3%; with A498 renal, 8.04% (active). The growth is 6.97% (active) in the assay with CCRF-CEM leukemia and 14% in the assay with MOLT-4 leukemia.

As for `O=C1/C(=C/c2cn(-c3ccccc3)nc2-c2ccccc2)SC(=S)N1c1ccccc1`, the growth with HCT-15 colon was 101%; in the assay with HT29 colon it was 108%; in the assay with SNB-75 CNS it was 97.2%; in the assay with SNB-19 CNS, 93.4%; with U251 CNS, 103%; in the assay with PC-3 prostate, 77.9%. Moreover, the growth with SK-MEL-5 melanoma is 98.9%; in the assay with UACC-62 melanoma, 87.5%; in the assay on LOX IMVI melanoma, 86.8%; with SK-MEL-28 melanoma it was 97.4%; in the assay with SK-MEL-2 melanoma, 110%; with EKVX NSCLC it was 99%. For the same molecule, the growth with SN12C renal is 90.7%; in the assay with UO-31 renal, 82.3%; with TK-10 renal, 106%; with ACHN renal it was 95.5%; in the assay on CAKI-1 renal, 87.2%; in the assay on A498 renal, 91.1%. The growth in the assay with CCRF-CEM leukemia is 101%; in the assay with MOLT-4 leukemia, 109%.
